What all share (experiment): yeast three-hybrid, YBZ-1, SC-Leu-His + 0.5 mM 3-AT, 4 days
Common to all, as to settings: tags: N-Gal4 AD-HA kept; label: inside an RPR1-promoter hybrid RNA with tandem MS2 sites; ssRNA

One experiment has as its target PUM1 PUF domain R1-NSR (Homo sapiens, UniProt Q14671 828-1176, S863N;R864S;Q867R). In outline: (§1)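 The interaction score is the log change in how often each variant appears, from input to selection. Frequencies came from PCR-amplified, Illumina-sequenced repeat regions of Pumilio-1 PUF domain libraries grown in strain YBZ-1 (LexA–MS2 coat fusion, HIS3 reporter) alongside matching RNA elements. Input plates were SC-Leu and selection plates were SC-Leu-His + 0.5 mM 3-AT, each for four days, and the log2 calculation used a pseudocount of 1 where a variant was absent.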

The next experiment has as its target PUM1 PUF domain R5-PRH (Homo sapiens, UniProt Q14671 828-1176, C1007P;Q1011H). The essentials: as §1
Another experiment deals with PUM1 PUF domain R5-CKR (Homo sapiens, UniProt Q14671 828-1176, R1008K;Q1011R). In outline: as §1
In a further experiment the target is PUM1 PUF domain R3-MPR (Homo sapiens, UniProt Q14671 828-1176, C935M;R936P;Q939R). In outline:
as §1

The next experiment addresses PUM1 PUF domain R7-ERG (Homo sapiens, UniProt Q14671 828-1176, S1079E;N1080R;E1083G). In outline: as §1
Another experiment has as its target PUM1 PUF domain R4-VNC (Homo sapiens, UniProt Q14671 828-1176, N971V;H972N;Q975C). The essentials:
as §1

In the next experiment the target is PUM1 PUF domain R1-GMK (Homo sapiens, UniProt Q14671 828-1176, S863G;R864M;Q867K). In outline:
as §1

Another experiment concerns the target PUM1 PUF domain R5-KAT (Homo sapiens, UniProt Q14671 828-1176, C1007K;R1008A;Q1011T). In outline: as §1
The target in a further experiment is PUM1 PUF domain R5-RMV (Homo sapiens, UniProt Q14671 828-1176, C1007R;R1008M;Q1011V). The essentials: as §1
Another experiment addresses T1, PUM1 PUF domain R6-RWA (Homo sapiens, UniProt Q14671 828-1176, N1043R;Y1044W;Q1047A).
T1 sequence: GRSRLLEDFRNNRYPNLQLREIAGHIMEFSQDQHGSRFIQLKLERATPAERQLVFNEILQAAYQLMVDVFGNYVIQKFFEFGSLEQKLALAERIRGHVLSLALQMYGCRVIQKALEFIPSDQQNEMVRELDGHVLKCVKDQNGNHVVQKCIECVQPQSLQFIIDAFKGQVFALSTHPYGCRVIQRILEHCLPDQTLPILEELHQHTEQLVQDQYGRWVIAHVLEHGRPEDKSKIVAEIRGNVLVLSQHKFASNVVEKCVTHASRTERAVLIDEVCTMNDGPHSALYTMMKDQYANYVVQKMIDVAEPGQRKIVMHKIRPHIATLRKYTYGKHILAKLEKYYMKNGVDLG
The essentials: as §1

For “GGCUAGAACUAGUGGAUCCCCCGGCGCCCGGCGGCUCGAGCCCGGGUAAGUGUAAAUCGUCUGCAUGCCGCCGGGCGCCAUGCCUGCAGGUCGACUCUAGAAAACAUG”, the binding signal with PUM1 PUF domain R1-NSR is 2.5 log2 enrichment (interaction score).

On to “GGCUAGAACUAGUGGAUCCCCCGGCGCCCGGCGGCUCGAGCCCGGGUAAGUGUUAAUAGUCUGCAUGCCGCCGGGCGCCAUGCCUGCAGGUCGACUCUAGAAAACAUG”, for which the figures for the binding signal in the experiment with PUM1 PUF domain R5-PRH and with PUM1 PUF domain R5-CKR were 3.48 log2 enrichment (interaction score) and 1.55 log2 enrichment (interaction score), respectively.

As for “GGCUAGAACUAGUGGAUCCCCCGGCGCCCGGCGGCUCGAGCCCGGGUAAGUGUAAUUAGUCUGCAUGCCGCCGGGCGCCAUGCCUGCAGGUCGACUCUAGAAAACAUG”, in the experiment with PUM1 PUF domain R3-MPR, the binding signal is 2.67 log2 enrichment (interaction score).

In the case of “GGCUAGAACUAGUGGAUCCCCCGGCGCCCGGCGGCUCGAGCCCGGGUAAGUGUGAAUAGUCUGCAUGCCGCCGGGCGCCAUGCCUGCAGGUCGACUCUAGAAAACAUG”, the binding signal with PUM1 PUF domain R5-PRH was 2.93 log2 enrichment (interaction score).

With “GGCUAGAACUAGUGGAUCCCCCGGCGCCCGGCGGCUCGAGCCCGGGUAAGUCUAAAUAGUCUGCAUGCCGCCGGGCGCCAUGCCUGCAGGUCGACUCUAGAAAACAUG”, in the experiment with PUM1 PUF domain R7-ERG, the binding signal was 2.98 log2 enrichment (interaction score).

As to “GGCUAGAACUAGUGGAUCCCCCGGCGCCCGGCGGCUCGAGCCCGGGUAAGUUUAAAUAGUCUGCAUGCCGCCGGGCGCCAUGCCUGCAGGUCGACUCUAGAAAACAUG”, the binding signal with PUM1 PUF domain R7-ERG was 4.23 log2 enrichment (interaction score).

Take “GGCUAGAACUAGUGGAUCCCCCGGCGCCCGGCGGCUCGAGCCCGGGUAAGUGUACAUAGUCUGCAUGCCGCCGGGCGCCAUGCCUGCAGGUCGACUCUAGAAAACAUG”: in the experiment with PUM1 PUF domain R4-VNC, the binding signal was 3.19 log2 enrichment (interaction score).

Take “GGCUAGAACUAGUGGAUCCCCCGGCGCCCGGCGGCUCGAGCCCGGGUAAGUGUAAAUUGUCUGCAUGCCGCCGGGCGCCAUGCCUGCAGGUCGACUCUAGAAAACAUG”: the binding signal in the experiment with PUM1 PUF domain R1-NSR is 0.4 log2 enrichment (interaction score); with PUM1 PUF domain R1-GMK it was 3.16 log2 enrichment (interaction score).

With “GGCUAGAACUAGUGGAUCCCCCGGCGCCCGGCGGCUCGAGCCCGGGUAAGUGUCAAUAGUCUGCAUGCCGCCGGGCGCCAUGCCUGCAGGUCGACUCUAGAAAACAUG”, the binding signal was 3.96 log2 enrichment (interaction score) with PUM1 PUF domain R5-KAT, 3.48 log2 enrichment (interaction score) with PUM1 PUF domain R5-RMV and 5.95 log2 enrichment (interaction score) in the experiment with PUM1 PUF domain R5-CKR.

On to “GGCUAGAACUAGUGGAUCCCCCGGCGCCCGGCGGCUCGAGCCCGGGUAAGUGUAAAUAGUCUGCAUGCCGCCGGGCGCCAUGCCUGCAGGUCGACUCUAGAAAACAUG”, for which the binding signal was 0.58 log2 enrichment (interaction score) in the experiment with PUM1 PUF domain R3-MPR, 3.22 log2 enrichment (interaction score) in the experiment with PUM1 PUF domain R5-PRH and 5.03 log2 enrichment (interaction score) in the experiment with PUM1 PUF domain R6-RWA.

On to “GGCUAGAACUAGUGGAUCCCCCGGCGCCCGGCGGCUCGAGCCCGGGUAAGUGAAAAUAGUCUGCAUGCCGCCGGGCGCCAUGCCUGCAGGUCGACUCUAGAAAACAUG”, for which the binding signal with PUM1 PUF domain R6-RWA was 4.28 log2 enrichment (interaction score).

These data come from PMC8384837, “Expanding the binding specificity for RNA recognition by a PUF domain”.
